High-throughput results deposited in PubChem BioAssay by Johns Hopkins Ion Channel Center.
KCNQ2 block – KCNQ2 (rat) channel inhibition. CHO-K1 KCNQ2, FluxOR thallium flux, 20 min; hits give low values. O88943. 1.1% of 310,000 active. B-score at 10 µM;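 active means fluorescence ratio B-score at most minus 3 library SDs, with starting brightness B-score within 2 library SDs, cut at about -5.5 in these data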
KCNQ2 enhance – KCNQ2 (rat) channel potentiation | B-score at 10 µM | 0.54% of 310,000 active | CHO-K1 KCNQ2, FluxOR thallium flux fluorescence; hits give high values;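 active means fluorescence ratio B-score at least 3 SD of library B-scores, with initial fluorescence B-score within 3 of them, cut at about 5.3 in these data; same plate scores as AID 2156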;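 further: B-score of peak minus minimum over baseline fluorescence ratio after K+ and Tl+ stimulus; positive B-score means potentiation of KCNQ2 with more thallium influx and brighter signal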
Kir21 conf inh – confirmation of mouse Kir2.1 potassium channel inhibitors. shares compounds with KCNQ2 enhance. Kir2.1-expressing cells, FluxOR thallium flux fluorescence; hits give low values. AID 2032. Tl flux remaining, % of negative control (hits give low values), % at 10 µM. 41% of 2,300 active;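 active means Primary-screen hit whose thallium flux fell at least 3 control SD below untreated wells in both duplicates, with normal baseline fluorescence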
Target sequence (P35561 whole entry, looked up): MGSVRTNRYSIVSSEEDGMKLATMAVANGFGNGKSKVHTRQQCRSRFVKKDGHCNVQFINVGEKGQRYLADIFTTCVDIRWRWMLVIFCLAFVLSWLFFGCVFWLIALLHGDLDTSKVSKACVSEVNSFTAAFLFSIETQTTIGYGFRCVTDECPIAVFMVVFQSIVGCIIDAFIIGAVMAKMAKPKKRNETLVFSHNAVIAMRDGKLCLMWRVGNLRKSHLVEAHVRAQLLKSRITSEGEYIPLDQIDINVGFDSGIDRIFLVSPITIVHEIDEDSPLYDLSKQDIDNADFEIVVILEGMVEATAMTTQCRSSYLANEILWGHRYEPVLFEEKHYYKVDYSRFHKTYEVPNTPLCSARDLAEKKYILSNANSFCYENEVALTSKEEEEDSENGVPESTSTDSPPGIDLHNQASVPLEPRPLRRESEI
HEK293 Tl flux – counter-screen for Kir2.1 inhibitors: effect in parental HEK293 cells; shares compounds with KCNQ2 enhance; FluxOR thallium flux fluorescence; 0% = unstimulated blank wells; FluxOR signal as % of negative control (100 = no effect), % at 10 µM; 19% of 2,300 active;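 active means dye signal at least 3 control SD above or below untreated wells in both duplicates, raw fluorescence within 3, either direction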;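 further: percent is based on the flux ratio of peak minus minimum fluorescence over baseline F0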
CHO-K1 ctr – alters thallium flux in parental CHO-K1 cells, KCNQ2 counter-screen; FluxOR thallium flux fluorescence; zero = vehicle mean+3SD, 100% = vehicle-minus-blank window; shares compounds with KCNQ2 enhance; 43% of 1,200 active; AID 2282; activity increase over 3SD of controls, % at 10 µM;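 active means signal rise of at least 3 SD above the untreated control mean, in both duplicate wells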;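 further: counter screen of KCNQ2 potentiator hits so any rise reflects channel-independent effects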
KCNQ1 sel pot – selectivity of KCNQ2 potentiators: effect on human KCNQ1; 28% of 1,200 active; CHO KCNQ1 stable, FluxOR thallium flux fluorescence; beyond 3SD, as % of vehicle-control signal; activation over 3SD threshold, % at 10 µM; shares compounds with KCNQ2 enhance;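 active means fluorescence ratio rise of at least 3 SD of vehicle wells above their mean, in both replicate wells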
KCNQ2 pot conf – confirmation of rat KCNQ2 potassium channel potentiators; shares compounds with KCNQ2 enhance; CHO-KCNQ2 cells, FluxOR thallium flux fluorescence; potentiation, less the hit threshold, % at 10 µM; 68% of 1,200 active; AID 2287;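 active means fluorescence ratio rising 3 SD or more over the vehicle control mean in both replicates, plus primary screen hit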;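 further: peak minus minimum thallium fluorescence divided by baseline after K/Tl stimulus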
Kir21 spec – tests whether KCNQ2 potentiators also affect mouse Kir2.1; shares compounds with KCNQ2 enhance; HEK293 Kir2.1, FluxOR thallium flux fluorescence; activity over 3SD threshold, % at 10 µM; 2% of 1,200 active;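 active means fluorescence ratio rise of at least 3 SD above the vehicle-control mean, seen in both replicates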
KCNQ2 W236L MoA – rat KCNQ2 W236L mutant potentiation by KCNQ2 potentiators; shares compounds with KCNQ2 enhance; CHO KCNQ2-W236L, automated patch clamp current; current increase over 3SD of negative controls (%), hits give high values, % at 25 µM; 10% of 940 active;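 active means current increase at least 3 SD of the untreated controls above them in both duplicate recordings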
Each line names hits and unclear results; the compound was inactive in the other large screens (follow-up assays come after a bar, where shown). Shown are actives, neighbours in structure and some others; about 1.6% of the full set was active somewhere.

O=C(Nc1cccnc1)c1ccc(Cl)c(Cl)c1	KCNQ2 enhance 8.08 | Kir21 conf inh inactive | HEK293 Tl flux inactive | CHO-K1 ctr 18.0 | KCNQ1 sel pot inactive | KCNQ2 pot conf 21.0 | Kir21 spec inactive | KCNQ2 W236L MoA 10.8%
CC1CCCCN1CCCNc1ccc(C(CC(N)=O)NC(=O)Cc2cccc3ccccc23)cc1[N+](=O)[O-] (stereo unspecified)	none (no result: KCNQ2 enhance)
Cc1ccc(N(C)C2=NC(=O)CS2)cc1Cl	none
Cc1ccc(S(=O)(=O)CCC(=O)c2cccc([N+](=O)[O-])c2)cc1	KCNQ2 block -13 | Kir21 conf inh 51% | HEK293 Tl flux 58%
Oc1ccccc1/C=N/NC(=S)NC1CC2C=CC1C2 (stereo unspecified)	none
OC1CN=C2CCCc3c2n(c2ccc(Cl)cc32)C1 (stereo unspecified)	none (no result: KCNQ2 enhance)
Cc1c(NC(=S)NC(=O)c2cccc(Cl)c2)c(=O)n(-c2ccccc2)n1C	none (no result: KCNQ2 enhance)
O=C(Nc1c(-c2ccccc2)nc2ccccn12)c1ccco1	none
Cc1ccc(C(=O)NNC(=O)c2ccc3ccccc3c2O)cc1	none (no result: KCNQ2 enhance)
CCc1ccc(OCC(=O)NCc2ccco2)c(Br)c1	KCNQ2 enhance 7.8 | Kir21 conf inh inactive | HEK293 Tl flux inactive | CHO-K1 ctr inactive | KCNQ1 sel pot inactive | KCNQ2 pot conf 22 | Kir21 spec inactive | KCNQ2 W236L MoA inactive
COCCOc1ccc(C(F)(F)F)cc1NC(=O)COC(=O)c1cc([N+](=O)[O-])ccc1N1CCOCC1	none
CCC[C@H](CN[C@@H](CNC)[C@H](C)CC)NCCc1cc(C(F)(F)F)cc(C(F)(F)F)c1	none (no result: KCNQ2 enhance)
Cc1cccc(/C=N/NC(=O)Cc2ccc(Cl)cc2)c1O	KCNQ2 enhance 7.2 | Kir21 conf inh inactive | HEK293 Tl flux 69% | CHO-K1 ctr inactive | KCNQ1 sel pot 7.6 | KCNQ2 pot conf 2.5 | Kir21 spec inactive | KCNQ2 W236L MoA inactive
C=CCSc1nc2sc3c(c2c(=O)n1CC)CCc1ccccc1-3	KCNQ2 enhance 5.7 | Kir21 conf inh inactive | HEK293 Tl flux 194% | CHO-K1 ctr inactive | KCNQ1 sel pot inactive | KCNQ2 pot conf 18 | Kir21 spec inactive | KCNQ2 W236L MoA 6.7%
CCOC(=O)c1c(-c2ccc(Cl)cc2)csc1NC(=O)CNCc1ccco1	none (no result: KCNQ2 enhance)
CCCCCCNC(=O)c1cn(CC)c2cc(N3CCN(C)CC3)c(F)cc2c1=O	none (no result: KCNQ2 enhance)
CC1CCCN(S(=O)(=O)c2ccc(NC(=O)C3CCN(C(=O)c4ccco4)CC3)cc2)C1 (stereo unspecified)	none
O=C(C1CCN(S(=O)(=O)c2c(Cl)cccc2Cl)CC1)N1CCCCCCC1	none (no result: KCNQ2 enhance)
CCSc1nc2c(c(-c3ccc(C)o3)c1C#N)CCCC2	none (no result: KCNQ2 enhance)
CN(C)C(=O)c1ccccc1Sc1cc(Cl)ccc1Cl	none (no result: KCNQ2 enhance) | Kir21 conf inh 47.0% | HEK293 Tl flux inactive
CC(C)c1ccc(NC(=O)CSc2n[nH]c(=O)n2C2CC2)cc1	none
Fc1ccc2nc(Nc3nc4c(F)cc(F)cc4s3)sc2c1	none
Cc1ccc(-c2cc(C(=O)Nc3nccs3)c3ccccc3n2)c(C)c1	none (no result: KCNQ2 enhance)
CN(C)CCNC(=O)c1cc2c(s1)-c1ccc(Cl)cc1SC2	KCNQ2 block -7.6 | Kir21 conf inh inactive | HEK293 Tl flux inactive
CCOC(=O)C1=C(COC(=O)COc2cc(C)ccc2C)NC(=O)NC1C (stereo unspecified)	none
Cc1ccc(OCC(=O)NC2CCCCCC2)cc1C	KCNQ2 enhance 6.5 | Kir21 conf inh inactive | HEK293 Tl flux inactive | CHO-K1 ctr inactive | KCNQ1 sel pot inactive | KCNQ2 pot conf 2.0 | Kir21 spec inactive | KCNQ2 W236L MoA inactive
Cc1cc(C)n(Cc2cccc(C(=O)N/N=C/c3ccncc3)c2)n1	none (no result: KCNQ2 enhance)
Cc1ccc(S(=O)(=O)NCCc2ccccc2)cc1	none (no result: KCNQ2 enhance)
